# Measured values reported in ChEMBL document CHEMBL3988442, “University of Dundee, Small-Polar-MMV Screening Library” (2021).
# For some of these results: Results with a measured potency or affinity are listed apart.
# Assays:
# Design in all cases: scale not given: direction of the effect not stated beside the values
# [1] = target: Protein translocase subunit SecA (Escherichia coli (strain K12)) (UniProt P10408); assay: Assay to Identify E. coli SecA ATPase Inhibitors; assay type: functional; conditions: 30 µM
# [2] = target: T1, Ubiquitin-activating enzyme e1, putative (Leishmania donovani (strain BPK282A1)) (UniProt E9BSI1); assay: Leishmania donovani Ubiquitin Activating Enzyme (LdE1); assay type: functional; conditions: 30 µM
# T1 sequence (whole entry): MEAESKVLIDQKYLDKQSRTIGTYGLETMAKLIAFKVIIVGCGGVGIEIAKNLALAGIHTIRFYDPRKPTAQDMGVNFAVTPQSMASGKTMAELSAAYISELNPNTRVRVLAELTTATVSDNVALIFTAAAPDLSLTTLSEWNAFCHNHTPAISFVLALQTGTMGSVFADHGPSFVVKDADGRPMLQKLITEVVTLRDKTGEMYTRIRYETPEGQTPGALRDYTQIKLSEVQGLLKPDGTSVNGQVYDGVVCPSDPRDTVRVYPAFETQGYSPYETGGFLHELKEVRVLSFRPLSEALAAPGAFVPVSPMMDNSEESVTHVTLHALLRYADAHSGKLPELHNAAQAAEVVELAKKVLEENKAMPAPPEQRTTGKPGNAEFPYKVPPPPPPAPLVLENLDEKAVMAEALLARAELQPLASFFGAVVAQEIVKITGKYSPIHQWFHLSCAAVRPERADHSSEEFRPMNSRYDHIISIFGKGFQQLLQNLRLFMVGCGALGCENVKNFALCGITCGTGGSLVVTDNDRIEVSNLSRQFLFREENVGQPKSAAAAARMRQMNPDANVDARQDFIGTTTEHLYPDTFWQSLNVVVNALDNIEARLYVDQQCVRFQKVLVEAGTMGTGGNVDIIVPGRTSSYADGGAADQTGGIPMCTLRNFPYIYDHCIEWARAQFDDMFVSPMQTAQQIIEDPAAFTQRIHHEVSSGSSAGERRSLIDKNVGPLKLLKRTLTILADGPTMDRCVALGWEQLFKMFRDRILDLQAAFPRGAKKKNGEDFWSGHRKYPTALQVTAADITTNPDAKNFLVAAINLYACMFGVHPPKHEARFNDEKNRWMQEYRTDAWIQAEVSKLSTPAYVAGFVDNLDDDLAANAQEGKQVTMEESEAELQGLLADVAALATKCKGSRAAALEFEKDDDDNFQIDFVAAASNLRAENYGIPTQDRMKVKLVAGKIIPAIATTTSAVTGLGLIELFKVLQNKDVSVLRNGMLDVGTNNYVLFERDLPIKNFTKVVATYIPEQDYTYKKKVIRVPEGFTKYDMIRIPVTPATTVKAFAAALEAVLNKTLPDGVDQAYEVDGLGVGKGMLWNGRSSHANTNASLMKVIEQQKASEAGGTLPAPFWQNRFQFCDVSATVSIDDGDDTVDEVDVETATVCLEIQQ
# [3] = target: Sialic acid-binding Ig-like lectin 9 (Homo sapiens) (UniProt Q9Y336); assay: Hs-Siglec9 ALPHAscreen SOP 20170721; conditions: 10 µM
# Trypanosoma cruzi = assay: Trypanosoma cruzi phosphomannomutase and mannose-1-phosphate guanylyltransferase assay; assay type: functional; conditions: 10 µM
# [4] = target: T2, Arginase-2, mitochondrial (Homo sapiens) (UniProt P78540); assay: in vitro enzyme assay to detect the production of urea directly proportional to the activity of Arginase II; assay type: functional; conditions: 33.3 µM; further: in the data most compounds retested in dose-response had high values
# T2 sequence (whole entry): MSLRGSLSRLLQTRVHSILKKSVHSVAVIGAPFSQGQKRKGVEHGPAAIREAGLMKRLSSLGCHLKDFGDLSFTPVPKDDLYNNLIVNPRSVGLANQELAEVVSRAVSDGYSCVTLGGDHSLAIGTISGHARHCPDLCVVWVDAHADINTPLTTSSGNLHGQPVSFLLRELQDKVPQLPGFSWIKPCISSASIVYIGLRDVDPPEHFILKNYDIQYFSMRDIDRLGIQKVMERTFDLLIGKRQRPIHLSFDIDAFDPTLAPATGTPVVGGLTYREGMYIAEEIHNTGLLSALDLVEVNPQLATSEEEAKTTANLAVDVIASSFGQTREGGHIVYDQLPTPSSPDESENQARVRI
# [5] = target: T3, Proteasome subunit beta (Trypanosoma cruzi) (UniProt O96673); assay: Trypanosoma cruzi proteasome chymotrypsin-like activity (TcProtChymo) assay.; further: in the data most compounds retested in dose-response had high values; assay type: functional; conditions: 9.37 µM
# T3 sequence (whole entry): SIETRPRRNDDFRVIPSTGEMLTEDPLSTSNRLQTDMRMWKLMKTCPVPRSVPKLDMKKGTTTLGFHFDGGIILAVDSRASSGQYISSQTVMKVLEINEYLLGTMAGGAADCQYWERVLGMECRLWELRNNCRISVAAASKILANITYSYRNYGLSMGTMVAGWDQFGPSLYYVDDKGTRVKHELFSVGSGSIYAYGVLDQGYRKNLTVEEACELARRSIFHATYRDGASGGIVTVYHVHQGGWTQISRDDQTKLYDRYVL
# Homo sapiens = organism: Homo sapiens; assay: To identify inhibition of the IFN signalling (Jak-Stat) pathway via expression of an eGFP reporter gene under the control of an IFN-stimulated response element (ISRE) containing MxA promoter.; assay type: functional; conditions: 30 µM
# [6] = target: T4, Tyrosyl-tRNA synthetase, putative (Trypanosoma cruzi (strain CL Brener)) (UniProt Q4DSP6); assay: Trypanosoma cruzi tyrosyl tRNA synthetase (TcYRS) _High Tyrosine SOP; assay type: functional; conditions: 30 µM; further: in the data most compounds retested in dose-response had high values
# T4 sequence (whole entry): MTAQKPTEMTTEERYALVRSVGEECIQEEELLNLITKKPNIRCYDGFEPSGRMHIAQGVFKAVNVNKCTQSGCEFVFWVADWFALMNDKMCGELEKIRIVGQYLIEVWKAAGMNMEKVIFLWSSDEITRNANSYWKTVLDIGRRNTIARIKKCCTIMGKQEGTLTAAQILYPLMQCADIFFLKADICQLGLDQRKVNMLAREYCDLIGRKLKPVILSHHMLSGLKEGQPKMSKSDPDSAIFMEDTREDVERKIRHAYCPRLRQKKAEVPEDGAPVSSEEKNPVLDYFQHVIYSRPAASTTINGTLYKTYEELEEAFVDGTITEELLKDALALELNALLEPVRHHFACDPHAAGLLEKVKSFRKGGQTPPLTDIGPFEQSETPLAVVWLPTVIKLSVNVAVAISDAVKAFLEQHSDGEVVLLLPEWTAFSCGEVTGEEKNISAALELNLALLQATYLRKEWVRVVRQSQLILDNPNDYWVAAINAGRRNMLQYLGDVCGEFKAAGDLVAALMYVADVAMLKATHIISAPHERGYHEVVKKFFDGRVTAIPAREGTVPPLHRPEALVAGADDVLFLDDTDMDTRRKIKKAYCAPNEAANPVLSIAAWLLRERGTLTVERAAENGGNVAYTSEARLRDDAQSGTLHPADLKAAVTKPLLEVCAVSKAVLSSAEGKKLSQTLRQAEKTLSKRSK
# [7] = target: T4, Tyrosyl-tRNA synthetase, putative (Trypanosoma cruzi (strain CL Brener)); assay: Trypanosoma cruzi tyrosyl tRNA synthetase (TcYRS) SOP; assay type: functional; conditions: 30 µM
# [8] = target: Chromo domain-containing protein 1 (Saccharomyces cerevisiae (strain ATCC 204508 / S288c) (Baker's yeast)) (UniProt P32657); assay: ScCHD-1 Enzyme Inhibition Assay; assay type: functional; conditions: 30 µM; further: in the data most compounds retested in dose-response had high values
# Chain of Chromo domain-containing protein 1 (Saccharomyces cerevisiae (strain ATCC 204508 / S288c) (Baker's yeast)) (P32657 whole entry, the tested form may be a part): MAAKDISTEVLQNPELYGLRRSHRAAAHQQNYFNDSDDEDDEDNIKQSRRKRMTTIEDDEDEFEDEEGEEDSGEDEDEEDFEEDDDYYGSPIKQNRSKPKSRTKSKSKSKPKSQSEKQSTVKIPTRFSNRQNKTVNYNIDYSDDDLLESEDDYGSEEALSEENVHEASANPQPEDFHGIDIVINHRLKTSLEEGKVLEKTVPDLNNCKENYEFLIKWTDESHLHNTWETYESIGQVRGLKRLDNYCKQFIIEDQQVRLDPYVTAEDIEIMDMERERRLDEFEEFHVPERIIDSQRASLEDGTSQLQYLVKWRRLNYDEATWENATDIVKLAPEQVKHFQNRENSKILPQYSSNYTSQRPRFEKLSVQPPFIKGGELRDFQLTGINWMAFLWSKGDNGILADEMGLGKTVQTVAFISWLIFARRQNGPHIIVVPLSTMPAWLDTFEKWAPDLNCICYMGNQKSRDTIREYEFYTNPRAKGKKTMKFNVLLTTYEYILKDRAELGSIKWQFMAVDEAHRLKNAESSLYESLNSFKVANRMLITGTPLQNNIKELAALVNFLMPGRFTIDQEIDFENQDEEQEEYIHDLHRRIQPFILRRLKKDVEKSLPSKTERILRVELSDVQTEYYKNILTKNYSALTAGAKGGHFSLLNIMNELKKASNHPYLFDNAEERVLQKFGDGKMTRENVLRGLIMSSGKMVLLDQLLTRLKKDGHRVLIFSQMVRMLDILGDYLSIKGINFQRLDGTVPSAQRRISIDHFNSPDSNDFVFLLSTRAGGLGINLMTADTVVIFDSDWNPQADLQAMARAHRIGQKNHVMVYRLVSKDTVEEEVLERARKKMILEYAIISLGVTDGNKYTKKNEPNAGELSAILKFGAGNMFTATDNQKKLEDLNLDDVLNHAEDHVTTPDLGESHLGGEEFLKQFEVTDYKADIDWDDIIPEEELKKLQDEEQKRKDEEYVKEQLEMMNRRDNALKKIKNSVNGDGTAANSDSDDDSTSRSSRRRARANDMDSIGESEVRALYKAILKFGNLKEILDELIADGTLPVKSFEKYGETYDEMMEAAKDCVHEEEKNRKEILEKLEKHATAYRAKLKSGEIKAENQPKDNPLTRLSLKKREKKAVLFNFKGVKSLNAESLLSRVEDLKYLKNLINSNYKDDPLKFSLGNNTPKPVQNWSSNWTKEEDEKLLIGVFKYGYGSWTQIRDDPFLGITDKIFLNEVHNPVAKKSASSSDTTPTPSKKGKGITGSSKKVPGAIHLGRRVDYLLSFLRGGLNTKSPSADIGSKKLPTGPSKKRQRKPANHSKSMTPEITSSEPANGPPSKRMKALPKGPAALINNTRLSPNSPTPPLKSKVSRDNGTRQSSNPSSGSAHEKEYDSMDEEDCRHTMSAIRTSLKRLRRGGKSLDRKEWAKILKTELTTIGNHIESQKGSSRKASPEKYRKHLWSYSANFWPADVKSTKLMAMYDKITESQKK
# Chain of Sialic acid-binding Ig-like lectin 9 (Homo sapiens) (Q9Y336 whole entry): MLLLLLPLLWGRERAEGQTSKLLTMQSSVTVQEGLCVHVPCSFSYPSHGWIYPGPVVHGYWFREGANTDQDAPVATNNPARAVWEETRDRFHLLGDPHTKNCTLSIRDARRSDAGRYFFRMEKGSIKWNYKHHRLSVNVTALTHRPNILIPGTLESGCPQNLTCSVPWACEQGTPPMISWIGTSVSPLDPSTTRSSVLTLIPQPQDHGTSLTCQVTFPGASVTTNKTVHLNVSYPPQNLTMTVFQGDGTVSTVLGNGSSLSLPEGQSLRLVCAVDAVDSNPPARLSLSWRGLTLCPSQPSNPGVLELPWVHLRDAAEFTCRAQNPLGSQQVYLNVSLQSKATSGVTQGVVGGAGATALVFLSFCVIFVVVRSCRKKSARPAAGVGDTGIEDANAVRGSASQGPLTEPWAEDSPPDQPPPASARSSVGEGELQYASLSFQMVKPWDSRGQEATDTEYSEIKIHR
# Chain of Protein translocase subunit SecA (Escherichia coli (strain K12)) (P10408 whole entry): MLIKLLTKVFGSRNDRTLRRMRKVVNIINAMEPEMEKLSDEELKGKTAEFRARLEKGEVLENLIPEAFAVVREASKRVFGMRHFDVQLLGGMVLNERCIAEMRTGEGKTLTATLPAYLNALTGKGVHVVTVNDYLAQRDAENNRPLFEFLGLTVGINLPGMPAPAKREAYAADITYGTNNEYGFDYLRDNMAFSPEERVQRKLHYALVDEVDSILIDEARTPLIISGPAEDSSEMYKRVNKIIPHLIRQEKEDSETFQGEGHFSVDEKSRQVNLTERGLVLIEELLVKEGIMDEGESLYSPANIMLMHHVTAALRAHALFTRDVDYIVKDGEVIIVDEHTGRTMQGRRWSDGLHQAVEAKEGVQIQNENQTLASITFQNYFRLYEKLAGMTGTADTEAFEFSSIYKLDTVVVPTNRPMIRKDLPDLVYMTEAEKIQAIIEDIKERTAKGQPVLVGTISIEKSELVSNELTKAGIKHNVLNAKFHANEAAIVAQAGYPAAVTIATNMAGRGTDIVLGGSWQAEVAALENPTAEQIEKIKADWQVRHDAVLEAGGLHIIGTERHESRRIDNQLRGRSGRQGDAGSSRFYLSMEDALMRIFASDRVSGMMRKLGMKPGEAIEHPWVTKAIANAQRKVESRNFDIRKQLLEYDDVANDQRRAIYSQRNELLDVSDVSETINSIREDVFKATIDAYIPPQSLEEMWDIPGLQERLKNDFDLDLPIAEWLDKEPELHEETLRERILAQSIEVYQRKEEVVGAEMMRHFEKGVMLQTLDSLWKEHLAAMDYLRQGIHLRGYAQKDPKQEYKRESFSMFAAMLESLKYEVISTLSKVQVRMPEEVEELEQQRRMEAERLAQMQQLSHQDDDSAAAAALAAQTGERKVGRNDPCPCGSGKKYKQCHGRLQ
Structure (SMILES),Percent Effect [1],Percent Effect [2],Percent Effect [3],Percent Effect (Trypanosoma cruzi),Percent Effect [4],Percent Effect [5],Percent Effect (Homo sapiens),Percent Effect [6],Percent Effect [7],Percent Effect [8]
CC(C)(O)CN1CCN(C(=O)c2cccnc2O)CC1,-2.01%,-2.56%,5.77%,7.98%,2.46%,9.13%,-4.14%,1.44%,1.21%,-0.501%
Cc1ccc(Oc2ccc(NC(=O)NCC3CCOC3)cn2)cc1C (stereo not given),-2.89%,10.3%,-3.96%,7.98%,6.97%,8.79%,-3.33%,4.31%,20.5%,-8.82%
CC(=O)N1N=C(c2ccccc2)OC1C(=O)NCCc1cccc(Cl)c1 (stereo not given),4.91%,6.67%,-6.99%,-2.56%,2.65%,8.05%,8.59%,0%,10%,-24.5%
c1cc(-c2nc(CN3CCn4c(nnc4C4CC4)C3)cs2)cs1,0.225%,-23.1%,-7.08%,3.47%,-1.64%,5.55%,21.9%,2.39%,8.43%,5.73%
CCOc1ncccc1NC(=O)NC1CCCN(c2ncccn2)C1 (stereo not given),0.363%,23.4%,1.83%,4.66%,-8.4%,13.3%,8.06%,11.8%,30.6%,-4.97%
O=C(CCSc1ccc(F)cc1)NS(=O)(=O)c1ccc2c(c1)OCCO2,-5.54%,-10.3%,-3.31%,4.22%,-2.05%,13.1%,1.97%,-11%,-1.21%,-2.81%
COc1ccc(F)cc1C(=O)N(C)Cc1cc(C)on1,-0.183%,15.4%,-5.44%,-1.22%,-0.41%,14.1%,21.1%,2.39%,13.2%,-1.49%
Cc1cnn(CC2CCCN2C(=O)c2ccc(C(N)=O)cn2)c1 (stereo not given),-5%,15.4%,2.02%,5.92%,2.05%,9.47%,12.1%,0.478%,13.2%,-6.88%
Cc1cccc(CN2CCC3(CCN(c4ccccn4)C3)C2=O)c1 (stereo not given),-2.21%,16.9%,0.691%,3%,-0.913%,14%,11.4%,10.6%,12.5%,-5.26%
COc1cccc(-n2nnc(C(=O)N3CCNC(=O)C3)c2C)c1,-4.4%,15.4%,-22.9%,9.11%,0.41%,8.96%,16%,5.26%,25.3%,22.3%
CC(C)CN(Cc1nc2c(cnn2C)c(=O)[nH]1)C(C)C,-1.52%,10.3%,-1.47%,5.92%,7.38%,-3.5%,-18.2%,5.26%,18.1%,0.0184%
O=C(c1ccc(F)cc1)N1CCC2(CCCN2CC2CC2)CC1,-2.9%,9.09%,-6.13%,-6.57%,5.94%,14%,11.5%,0.966%,0%,-3.47%
O=C1CC(c2ccco2)c2sc(C(=O)O)c(-c3ccccc3)c2N1 (stereo not given),-3.7%,18.9%,68.7%,2.23%,-3.85%,27.7%,-0.84%,7.98%,17.1%,44.8%
COCCc1noc(CN2CCCCC2Cn2nc(C)cc2C)n1 (stereo not given),-2.9%,-2.6%,13.8%,-1.68%,2.25%,-3.51%,-5.82%,0.98%,7.06%,9%
NC(=O)NC(=O)CCN1CCCN(c2nccs2)CC1,-0.41%,10.7%,-0.94%,-4.02%,3.1%,9.41%,13.6%,7.89%,10.3%,-7.5%
CN(C)S(=O)(=O)N1CC[C@]2(C[C@H](Oc3ncccc3F)CO2)C1,-1.29%,1.3%,10.8%,0.0974%,0%,1.15%,-1.45%,4.74%,5.13%,14.3%
Cn1ccnc1CN1CCOCC(Cc2ccccn2)C1 (stereo not given),-3.37%,6.67%,0.649%,-4.14%,5.75%,11.3%,8.81%,1.06%,10%,-19.9%
CC(C)(C)c1nnc(CN2CCCC(Cn3cncn3)C2)o1 (stereo not given),-2.1%,-2.56%,0.0313%,4.41%,0.41%,-1.79%,8%,2.39%,1.21%,-1.8%
CCc1[nH]ncc1C(=O)N1CCCC(n2ccnc2C(C)C)C1 (stereo not given),-3.48%,13.3%,5.91%,0%,0.887%,0.763%,25.5%,3.68%,10.3%,-5.4%
CN(C)CC1CN(Cc2coc(-c3cccs3)n2)CCO1 (stereo not given),-1.09%,13.3%,-3.06%,-2.41%,2.22%,11.8%,15.3%,-0.526%,5.13%,-10.9%
CNc1snc(C)c1C(=O)N1CCCC(n2ccnc2C(C)C)C1 (stereo not given),-0.908%,0%,1.03%,2.21%,0.444%,5%,14.7%,1.58%,0%,-1.07%
CC(C)c1nc(C2CCCN2Cc2ccn(C)c(=O)c2)no1 (stereo not given),-2.26%,15.4%,1.98%,-0.845%,7.79%,20.1%,17.1%,6.22%,18.1%,-2.67%
